Screens (PubChem BioAssay)
beta cell repl: inducers of MIN6 beta-cell proliferation, primary screen, ATP luminescence, uHTS. AID 2380, 2010. proliferation, % at 10 µM. 0.29% of 330,000 active. MIN6 cells proliferation, ATPlite luminescence, 48 h; cells starved in 0.2% serum; 100% = growth in 10% serum;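 active = compounds whose signal lies at least 3.5 SD above the mean of all wells on their plate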;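 also: 0% = DMSO-treated cells in low-serum medium and 100% = 10% serum control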
DNA FID counter: compounds displacing fluorescent DNA intercalator, primary screen, artefact control for HCV NS3 helicase inhibitor project, biochemical, FID fluorescence; DNA fluorescent intercalator displacement; inhibition, % at 7.9 µM; 0.17% of 290,000 active; AID 1845, 2009; in the data active = inhibition above about 37%;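 also: 0% = vehicle and 100% = reference compound; higher means more ethidium bromide displaced from hairpin DNA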
PREPL inhibitor: PREPL enzyme inhibitors, primary screen, biochemical, fluorescence polarization. recombinant PREPL, fluorescence polarization activity-based probe. inhibition, % at 5.96 µM. AID 2751, 2010. 0.68% of 320,000 active; in the data active = inhibition above about 43%;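 also: 0% = enzyme with DMSO and 100% = wells lacking enzyme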
Target sequence (Q4J6C6 whole entry, looked up): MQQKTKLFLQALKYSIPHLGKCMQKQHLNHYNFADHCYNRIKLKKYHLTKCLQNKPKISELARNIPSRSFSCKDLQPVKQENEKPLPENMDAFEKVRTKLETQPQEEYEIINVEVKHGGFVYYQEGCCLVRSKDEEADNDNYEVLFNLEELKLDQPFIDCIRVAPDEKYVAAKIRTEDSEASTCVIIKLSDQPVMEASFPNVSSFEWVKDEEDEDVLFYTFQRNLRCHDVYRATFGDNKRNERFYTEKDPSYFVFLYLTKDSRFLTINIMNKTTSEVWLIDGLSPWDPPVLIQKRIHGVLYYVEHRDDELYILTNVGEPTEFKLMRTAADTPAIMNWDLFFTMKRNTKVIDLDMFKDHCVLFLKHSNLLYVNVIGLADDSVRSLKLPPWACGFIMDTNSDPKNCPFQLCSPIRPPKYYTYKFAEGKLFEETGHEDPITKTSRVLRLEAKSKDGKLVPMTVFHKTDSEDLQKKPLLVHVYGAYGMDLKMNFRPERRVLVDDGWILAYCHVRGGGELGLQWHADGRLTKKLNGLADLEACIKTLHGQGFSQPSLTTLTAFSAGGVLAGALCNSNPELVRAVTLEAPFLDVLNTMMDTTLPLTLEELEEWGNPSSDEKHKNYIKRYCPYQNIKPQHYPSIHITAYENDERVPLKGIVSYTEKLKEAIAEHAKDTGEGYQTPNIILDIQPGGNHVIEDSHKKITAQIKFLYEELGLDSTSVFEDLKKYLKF
UBC13 polyUb: UBC13 polyubiquitin chain formation inhibitors, primary screen, biochemical, TR-FRET, uHTS. Ubiquitin-conjugating enzyme E2 N (Homo sapiens), P61088. inhibition, % at 20 µM. 0.47% of 330,000 active. AID 485273, 2010; in the data active = inhibition above about 45%, passing the limit was not always enough
RAD52 anneal inh: RAD52 DNA annealing inhibitors, primary screen, biochemical, FRET, single point, set 2; recombinant RAD52 DNA annealing, FRET fluorescence; 0.46% of 360,000 active; inhibition, % at 18.7 µM; DNA repair protein RAD52 homolog (Homo sapiens), P43351; AID 651710, 2012;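 active = every replicate showing at least 50% inhibition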
RAD54 branch: inhibitors of human RAD54 branch migration, primary screen, biochemical, fluorescence, single point; RAD54 Holliday junction branch migration, FAM/BHQ fluorescence; 0.14% of 360,000 active; AID 602329, 2012; inhibition, % at 10.4 µM;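 active = mean normalized replicate activity at least 40 and at least half of replicates scoring 40 or more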;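 also: 0% = median of neutral control wells and 100% = median of positive control wells; inhibitors cause a drop in the FAM fluorescence signal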
Casp3 UBC13 ctr: CASP3 inhibitor validation, counterassay for project on UBE2N polyubiquitination blockers, biochemical, one dose. Recombinant caspase-3, Caspase-Glo 3/7 luminescence, 60 min. AID 488856, 2010. 4% of 1,400 active. inhibition, % at 20 µM. shares compounds with UBC13 polyUb;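 active = mean inhibition across replicates above about 26%, limit read from the data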;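 also: plate controls were DMSO with caspase-3 for no effect and DMSO wells lacking enzyme for full effect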
UBC13 conf: UBC13 polyubiquitination inhibitors, single-point retest, confirmation, biochemical, TR-FRET, single concentration | shares compounds with UBC13 polyUb | inhibition, % at 10 µM | 68% of 1,400 active | AID 488859, 2010; in the data active = inhibition above about 45%
The depositor's hits bear a star. Most compounds without a hit are left out; they make up all but 1.3% or so of the library.

`CC(C)n1c(NCc2cc(Cl)ccc2O)nc2ccccc21` gave beta cell repl -5, DNA FID counter 6, PREPL inhibitor -1, UBC13 polyUb 67*, RAD52 anneal inh -15, RAD54 branch 2, Casp3 UBC13 ctr 0 and UBC13 conf 54*.
Screening CCCNC(=O)Nc1ccc2c(c1)C(=O)N(C)C[C@H](OC)[C@@H](C)CN(C(=O)C1CC1)[C@H](C)CO2 returned RAD52 anneal inh 12 and RAD54 branch 0.
Cc1noc(C)c1S(=O)(=O)Nc1ccc2c(c1)CC(=O)N([C@H](C)CO)C[C@@H](C)[C@H](CN(C)Cc1ccc3c(c1)OCO3)O2 was read as RAD52 anneal inh 13 and RAD54 branch 7.
CCN(Cc1ccccc1)S(=O)(=O)c1ccc(C(=O)N(CCCN(C)C)c2nc3cc4c(cc3s2)OCO4)cc1 was read as beta cell repl -7, DNA FID counter 35, PREPL inhibitor 11, UBC13 polyUb 64*, RAD52 anneal inh 0, RAD54 branch 14, Casp3 UBC13 ctr -3 and UBC13 conf 104*.
`CC(C)NC(=O)Nc1ccc2c(c1)C(=O)N([C@H](C)CO)C[C@H](C)[C@@H](CN(C)C(=O)CCCN(C)C)OCCCC[C@H](C)O2` gave RAD52 anneal inh 1 and RAD54 branch -11.
For CCN(CC)CCOC(=O)c1ccc(N/C=C(/C#N)c2nc(-c3cc4ccccc4oc3=O)cs2)cc1 the results were beta cell repl -6, DNA FID counter 19, UBC13 polyUb 114*, RAD52 anneal inh 3, RAD54 branch -7, Casp3 UBC13 ctr 1 and UBC13 conf 132*.
`CCOc1ccc(N2C(=O)C3C(c4ccccc4)=NN(c4ccccc4)C3C2=O)cc1` (stereo not given) gave beta cell repl -3, DNA FID counter -2, PREPL inhibitor 0, UBC13 polyUb 56*, RAD52 anneal inh -6, RAD54 branch 4, Casp3 UBC13 ctr -4 and UBC13 conf 39.
For COc1cccc(S(=O)(=O)Nc2ccc3c(c2)OC[C@@H](C)NC[C@H](C)[C@H](OC)CN(C)C3=O)c1 the results were RAD52 anneal inh 0 and RAD54 branch 4.
Screening O=C(Cc1ccncc1)Nc1ccc2c(c1)[C@H]1C[C@@H](CC(=O)NC3CCCC3)O[C@H](CO)[C@H]1O2 returned RAD52 anneal inh -9 and RAD54 branch 1.
Cc1cccn2c(=O)c3cc(C(=O)NCc4ccco4)c(=N)n(C4CCCCC4)c3nc12 was read as beta cell repl -1, DNA FID counter 0, PREPL inhibitor 28, UBC13 polyUb 8 and RAD54 branch 32.
For CC(C)NC(=O)N(C)C[C@H]1OCCCC[C@H](C)Oc2ccc(NC(=O)Cc3ccccc3)cc2C(=O)N([C@@H](C)CO)C[C@H]1C the results were RAD52 anneal inh 0 and RAD54 branch 2.
For COC(=O)c1c(NC(=O)COC(=O)c2ccc(O)cc2)sc2c1CCCCC2 the results were beta cell repl -6, DNA FID counter -2, PREPL inhibitor -3, UBC13 polyUb -25 and RAD52 anneal inh -12.
Cc1cccc(NC(=O)Cc2ccc(-c3ccccc3)cc2)n1 was read as beta cell repl -1, DNA FID counter -25, PREPL inhibitor -6, UBC13 polyUb -2, RAD52 anneal inh -7 and RAD54 branch -13.
`Cn1c2ccccc2c(=O)c2ccc(NCCc3cccs3)cc21` gave beta cell repl -6, PREPL inhibitor 33, UBC13 polyUb 45*, RAD52 anneal inh -66, RAD54 branch 0, Casp3 UBC13 ctr 88* and UBC13 conf inconclusive.
Screening CCC1CCCCN1C(=O)c1ccc(OC)c(OC2CCN(C(C)C)CC2)c1 (stereo not given) returned beta cell repl -2, DNA FID counter 1, PREPL inhibitor 12, UBC13 polyUb -9, RAD52 anneal inh -33 and RAD54 branch -16.
Oc1ccc(Cl)cc1Nc1nc(NCC2CCCO2)c2ccccc2n1 (stereo not given) was read as beta cell repl -7, PREPL inhibitor 20, UBC13 polyUb 53*, RAD52 anneal inh 1, RAD54 branch 0, Casp3 UBC13 ctr -1 and UBC13 conf 67*.
For CCOC(=O)c1c(CN2CCCCC2)oc2ccc(O)cc12 the results were beta cell repl -1, DNA FID counter -1, PREPL inhibitor 2, UBC13 polyUb 53*, RAD54 branch 5, Casp3 UBC13 ctr 0 and UBC13 conf 54*.
Screening O=S(=O)(c1ccccc1)N1[C@@H]2CNC[C@H]1C2c1ccc(/C=C/c2ccccc2)cc1 (stereo not given in full) returned RAD52 anneal inh 49.
CCOc1ccc(Cl)cc1/C=N/NC(N)=O was read as beta cell repl -1, DNA FID counter -3, PREPL inhibitor -3, UBC13 polyUb 50*, RAD52 anneal inh -7, Casp3 UBC13 ctr -2 and UBC13 conf 53*.
For C[C@@H]1CN([C@@H](C)CO)C(=O)c2cc(C#CC3CC3)cnc2O[C@@H]1CN(C)C(=O)Nc1ccc(F)cc1 the results were RAD52 anneal inh 16 and RAD54 branch 5.
CN(CCCNC(=O)CCCOc1cc(=O)n(C)c2ccccc12)Cc1ccccc1 was read as beta cell repl -3, DNA FID counter 4, PREPL inhibitor -10, UBC13 polyUb 28, RAD52 anneal inh -1 and RAD54 branch -3.
For CSc1nc(N2CCOCC2)c2c(c1C#N)CCCCC2 the results were beta cell repl -2, DNA FID counter -7, PREPL inhibitor 3, UBC13 polyUb 53*, RAD54 branch 1, Casp3 UBC13 ctr 1 and UBC13 conf inconclusive.
COc1ccc2nc3oc(C(=O)NC4CCN(Cc5ccccc5)CC4)cc3cc2c1 was read as beta cell repl -4, DNA FID counter 1, PREPL inhibitor -29, UBC13 polyUb 58*, RAD54 branch 19, Casp3 UBC13 ctr 0 and UBC13 conf 26.
CN(C)CC#Cc1ccc([C@@H]2[C@@H](CO)N3C(=O)CN(C(=O)c4cccnc4)C[C@@H]23)cc1 was read as RAD52 anneal inh 30.
